About 83,000 compounds went through this panel and 20% of them were active in at least one assay; those are over-represented in the sample as a whole.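 Plates (96-well) were seeded with cells, treated with compound at one concentration, and incubated for 48 hours before percent growth was determined.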 Values without a mark were called inactive. Active and inactive are the calls of the source. The calls were made as follows: active = growth percent below 10; inactive = the rest.
Assays:
Assay in all cases: NCI-60 one-dose screen, 48 h (100 = growth as untreated, 0 = no growth, -100 = all killed)
DU-145 prostate = conditions: 10 µM
K-562 leukemia = conditions: 10 µM
MALME-3M melanoma = conditions: 10 µM
MDA-MB-231 breast = conditions: 10 µM
RXF 393 renal = conditions: 10 µM
SF-268 CNS = conditions: 10 µM
SF-295 CNS = conditions: 10 µM
SF-539 CNS = conditions: 10 µM
UACC-257 melanoma = conditions: 10 µM
M14 melanoma = conditions: 10 µM
HCT-15 colon = conditions: 10 µM
HT29 colon = conditions: 10 µM
SNB-75 CNS = conditions: 10 µM
SNB-19 CNS = conditions: 10 µM
U251 CNS = conditions: 10 µM
PC-3 prostate = conditions: 10 µM
SK-MEL-5 melanoma = conditions: 10 µM
UACC-62 melanoma = conditions: 10 µM unless noted
LOX IMVI melanoma = conditions: 10 µM
SK-MEL-28 melanoma = conditions: 10 µM

SMILES | growth (DU-145 prostate) | growth (K-562 leukemia) | growth (MALME-3M melanoma) | growth (MDA-MB-231 breast) | growth (RXF 393 renal) | growth (SF-268 CNS) | growth (SF-295 CNS) | growth (SF-539 CNS) | growth (UACC-257 melanoma) | growth (M14 melanoma) | growth (HCT-15 colon) | growth (HT29 colon) | growth (SNB-75 CNS) | growth (SNB-19 CNS) | growth (U251 CNS) | growth (PC-3 prostate) | growth (SK-MEL-5 melanoma) | growth (UACC-62 melanoma) | growth (LOX IMVI melanoma) | growth (SK-MEL-28 melanoma)
Cc1ccc(/C(C#N)=C/c2ccc3c(c2)OCO3)cc1 | 98.1% | 32.4% | 84.3% | 73.3% | 75.3% | 87.7% | 110% | 91.1% | 87.1% | 75.2% | 69.5% | 37.1% | 67.8% | 88.4% | 63.2% | 81.9% | 58.6% | 73.5% | 74.9% | 81.4%
CC12CC3CC1C(C(=O)O2)C3C(=O)O (configuration not stated) | 106% | 95.6% | 94.2% | 109% | 109% | 99.2% | 101% | 97.4% | 92.1% | 117% | 104% | 98.9% | 102% | 98.6% | 103% | 101% | 104% | 98.3% | 99.7% | 106%
CC(C)=NNC(N)=S | 88.3% | 48.2% | 78.4% | 83.8% | 93.1% | 90.7% | 85.4% | 108% | 77.9% | 65.2% | 73.5% | 40.5% | 93.5% | 94.4% | 88.2% | 77.9% | 90.2% | 91% | 69.7% | 94.1%
Nc1nc(N)c(N=Nc2ccc(C(=O)O)cc2)c(N)n1 | 111% | 108% | 106% | 107% | 113% | 107% | 104% | 101% | 30.9% | 98.4% | 109% | 105% | 103% | 95.1% | 103% | 101% | 100% | 94.4% | 101% | 
S=c1nn[nH]c2ccccc12 | 120% | 99% | 148% | 93.4% | 114% | 110% | 113% | 105% | 108% | 102% | 103% | 112% | 96.4% | 95.9% | 103% | 98.1% | 97.9% | 99.2% | 93.6% | 126%
CC1CCC2C(C)(C)C3CC12CC1OC13C (configuration not stated) | 117% | 123% | 107% | 110% | 98.9% | 110% | 104% | 98.9% | 113% | 109% | 97.7% | 107% | 97.5% | 102% | 102% | 99.5% | 96.9% | 103% | 98.3% | 103%
O=c1[nH]c(O)c(/C=C2/C=Nc3ccccc32)[nH]1 | 99.3% | 86.1% | 125% | 89.6% | 103% | 82.1% | 125% | 91.5% | 101% | 99.4% | 81.2% | 95.3% | 77.4% | 104% | 103% | 83.4% | 91.2% | 95.7% | 96.6% | 
CSC[C@H](NC(=O)COc1cccc2cnccc12)C(=O)NC(Cc1ccccc1)C(O)C(=O)N1CSC[C@H]1C(=O)NC(C)(C)C (some centres not stated) | 98.9% | 107% | 105% | 93.8% | 100% | 94.4% | 97.4% | 103% | 106% | 99.3% | 96.3% | 108% | -20.5% (active) | 103% | 102% | 96.3% | 102% | 98.3% | 102% | 

— PubChem BioAssay (NCI)
